TEAD-YAP block: TEAD-YAP interaction inhibition, primary screen, TEAD-YAP interaction inhibitor project, luminescence, HEK-TIYL cells. TEAD-Gal4/YAP UAS-luciferase luminescence. inhibition, % at 9.12 µM. 1.4% of 640,000 active; in the data active means inhibition above about 32%
MITF primary: MITF inhibitors, primary screen, biochemical, AlphaScreen, human; Microphthalmia-associated transcription factor (Homo sapiens), O75030; AlphaScreen MITF homodimerization, bead proximity signal; inhibition, % at 2.6 µM; 0.91% of 650,000 active; in the data active means inhibition above about 50%
GPR151 activ: activators of human GPR151, primary screen, cell-based, PathHunter beta-arrestin, luminescence; PathHunter beta-arrestin GPR151 cells; activation, % at 11.2 µM; 1% of 650,000 active; in the data active means activation above about 4.9%
FBW7 act: FBW7 E3 ligase activators, primary screen, biochemical, AlphaScreen, human; AID 1259310, 2017; AlphaScreen FBW7–phospho-cyclin E peptide binding, activator screen; normalized activity (activation), % at 26.1 µM; 0.13% of 650,000 active; in the data active means normalized activity above about 1.9%;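 further: purified mutant Fbw7 with reduced substrate affinity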
Target sequence (Q969H0 whole entry, looked up): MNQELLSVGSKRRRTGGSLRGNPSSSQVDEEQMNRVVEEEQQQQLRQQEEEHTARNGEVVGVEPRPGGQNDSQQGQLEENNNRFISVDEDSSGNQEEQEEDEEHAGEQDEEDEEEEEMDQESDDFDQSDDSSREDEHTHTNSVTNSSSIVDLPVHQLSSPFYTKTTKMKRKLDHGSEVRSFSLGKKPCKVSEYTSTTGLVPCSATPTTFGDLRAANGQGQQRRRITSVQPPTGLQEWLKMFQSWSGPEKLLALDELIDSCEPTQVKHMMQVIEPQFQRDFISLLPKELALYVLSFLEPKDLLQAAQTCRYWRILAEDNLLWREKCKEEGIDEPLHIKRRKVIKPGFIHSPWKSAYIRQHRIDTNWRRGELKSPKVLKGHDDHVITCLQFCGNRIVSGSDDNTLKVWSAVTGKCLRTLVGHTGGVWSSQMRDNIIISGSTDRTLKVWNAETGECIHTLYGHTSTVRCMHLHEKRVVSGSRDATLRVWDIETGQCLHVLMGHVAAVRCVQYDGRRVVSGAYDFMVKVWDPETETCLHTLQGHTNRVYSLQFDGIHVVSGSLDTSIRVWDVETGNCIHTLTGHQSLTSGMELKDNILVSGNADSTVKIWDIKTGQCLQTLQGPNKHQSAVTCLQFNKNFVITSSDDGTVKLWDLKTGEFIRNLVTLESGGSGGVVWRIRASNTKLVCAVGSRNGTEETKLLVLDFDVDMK
MITF confirm: MITF inhibitors, retest of hits, confirmation, biochemical, AlphaScreen, triplicate. shares compounds with MITF primary. AlphaScreen MITF homodimerization, biotin/His-MITF beads. inhibition, % at 2.6 µM. 16% of 4,700 active. AID 1259372, 2018;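 active means inhibition above a cutoff derived from the DMSO control wells, cut at about 28% in these data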;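 further: inhibitors lower the bead chemiluminescence by keeping MITF from dimerizing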
AS interf DR: AlphaScreen optical interference compounds, dose response, counter-screen, biochemical, HTS; shares compounds with MITF primary; AlphaScreen optical interference counterscreen, cell-free; IC50, µM; 6% of 480 active; AID 1259373, 2018; call rule not given here
AS interf ctr: AlphaScreen optical interference compounds, counter-screen for MITF inhibitor project, biochemical, triplicate. shares compounds with MITF primary. LysRS AlphaScreen counterscreen, signal interference. inhibition, % at 2.6 µM. 7.6% of 4,700 active. AID 1259376, 2018;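 active means inhibition above a cutoff derived from the DMSO control wells, cut at about 30% in these data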
A number is an active result. This is a sample that favours compounds with a hit; in the whole collection about 3.5% have one here.

Screening O=C(O)C1CCN(Cc2ccccn2)CC1 returned TEAD-YAP block inactive, MITF primary inactive, GPR151 activ inactive and FBW7 act inactive.
Screening CCN1CCN(CCOCCOc2ccc(I)cc2)CC1 returned TEAD-YAP block inactive, MITF primary 81, GPR151 activ inactive, FBW7 act inactive, MITF confirm inactive and AS interf ctr inactive.
For Cc1ccc(S(=O)(=O)N2CCCC(N3CCOCC3)C2)cc1Cl (stereo not given) the results were TEAD-YAP block inactive, MITF primary inactive, GPR151 activ inactive and FBW7 act inactive.
c1ccc(-c2nc(-c3cccnc3)cc(N3CCc4ccccc4C3)n2)nc1 was read as TEAD-YAP block inactive, MITF primary inactive, GPR151 activ inactive and FBW7 act inactive.
For CCSCCOC(=O)C1=C(C)NC(=O)NC1c1ccc(N(C)C)cc1 (stereo not given) the results were TEAD-YAP block inactive, MITF primary inactive, GPR151 activ inactive and FBW7 act inactive.
For CCN1C(=O)/C(=C/c2ccc(-c3ccc([N+](=O)[O-])cc3)o2)NC1=S the results were TEAD-YAP block inactive, MITF primary 52.0, GPR151 activ inactive, FBW7 act inactive, MITF confirm inactive and AS interf ctr inactive.
`O=C(c1ccccc1F)N1CCN(Cc2ccncc2)CC1` gave TEAD-YAP block inactive, MITF primary 73, GPR151 activ inactive, FBW7 act inactive, MITF confirm inactive and AS interf ctr inactive.
`C=CCN(c1ccccc1)S(=O)(=O)c1ccc2[nH]cc(C(=O)O)c(=O)c2c1` gave TEAD-YAP block inactive, MITF primary 57, GPR151 activ inactive, FBW7 act inactive, MITF confirm inactive and AS interf ctr inactive.
Screening O=C(NCc1ccccc1)N1CCN2C(=O)[C@@H]3CSCN3C(=O)[C@H]2C1 returned TEAD-YAP block inactive, MITF primary 74.7, GPR151 activ inactive, FBW7 act inactive, MITF confirm 74.7, AS interf DR inactive and AS interf ctr inactive.
CCC(C)(C(=O)NC1CCCCC1)N(CC1CCCO1)C(=O)c1ccc(=O)[nH]c1 (stereo not given) was read as TEAD-YAP block inactive, MITF primary 79, GPR151 activ inactive, FBW7 act inactive, MITF confirm inactive and AS interf ctr inactive.
Screening O=C1CCCN1CCn1cnc2c(NCc3nc4ccccc4[nH]3)nc(Nc3ccccc3)nc21 returned TEAD-YAP block inactive, MITF primary 52.1, GPR151 activ inactive, FBW7 act inactive, MITF confirm inactive and AS interf ctr inactive.
For Cc1cc2nc3c(=O)[nH]c(=O)[nH]c3nc2cc1N the results were TEAD-YAP block inactive, MITF primary inactive, GPR151 activ inactive and FBW7 act inactive.
`CC(C(O)c1ccccc1)N(C)CC(=O)Nc1c2c(nc3ccccc13)N(C)CC2` (stereo not given) gave TEAD-YAP block inactive, MITF primary 67, GPR151 activ inactive, FBW7 act inactive, MITF confirm inactive and AS interf ctr inactive.
`COc1ccc(CN2CCN(Cc3cccn3C)CC2)c(OC)c1OC` gave TEAD-YAP block inactive, MITF primary inactive, GPR151 activ inactive and FBW7 act inactive.
COc1ccc(C(=O)Oc2ccc3c(c2)O/C(=C\c2ccncc2)C3=O)cc1OC was read as TEAD-YAP block inactive, MITF primary inactive, GPR151 activ inactive and FBW7 act inactive.
For CN(CCc1ccccn1)C(=O)c1ccccc1 the results were TEAD-YAP block inactive, MITF primary 60, GPR151 activ inactive, FBW7 act inactive, MITF confirm inactive and AS interf ctr inactive.
Screening Cc1ccccc1CN1CCN(C(=O)c2cccc(Cl)c2)CC1 returned TEAD-YAP block inactive, MITF primary 62.8, GPR151 activ inactive, FBW7 act inactive, MITF confirm inactive and AS interf ctr inactive.
`O=C(NC1CC1)c1ccc(-c2nc(NCCO)c3ncn(C4CCCCC4)c3n2)cc1` gave TEAD-YAP block inactive, MITF primary inactive, GPR151 activ inactive and FBW7 act inactive.
`Cn1c(SCc2nc(-c3cccs3)no2)nnc1-c1ccco1` gave TEAD-YAP block inactive, MITF primary inactive, GPR151 activ inactive and FBW7 act inactive.
For c1ccc(CNc2nc(-c3ccccn3)nnc2-c2ccccc2)cc1 the results were TEAD-YAP block inactive, MITF primary 106, GPR151 activ inactive, FBW7 act inactive, MITF confirm 101 and AS interf ctr 100.
`C=C(C)CN(CC)Cc1ccc([N+](=O)[O-])o1` gave TEAD-YAP block inactive, MITF primary 65, GPR151 activ inactive, FBW7 act inactive, MITF confirm inactive and AS interf ctr inactive.
Screening Cc1sc2nc(C(C)C)n(C3CCN(C(=O)c4cccnc4)CC3)c(=O)c2c1C returned TEAD-YAP block inactive, MITF primary inactive, GPR151 activ inactive and FBW7 act inactive.
Nc1ncnc2c1ncn2[C@@H]1O[C@H](CO)[C@@H](O)[C@H]1O was read as TEAD-YAP block inactive, MITF primary inactive, GPR151 activ inactive and FBW7 act inactive.
For COc1ccc(-c2ncc3ccccn23)cc1OC the results were TEAD-YAP block inactive, MITF primary 70, GPR151 activ inactive, FBW7 act inactive, MITF confirm inactive and AS interf ctr 36.
For Cc1ccc(C(=O)N/C(=C\c2ccc(F)cc2)C(=O)Nc2c(C)n(C)n(-c3ccccc3)c2=O)cc1 the results were TEAD-YAP block inactive, MITF primary inactive, GPR151 activ inactive and FBW7 act inactive.
Screening CC(C)C(NC(=O)c1ccoc1)c1nnc2n1CCN(Cc1cc3ccccc3[nH]1)CC2 (stereo not given) returned TEAD-YAP block inactive, MITF primary 69.1, GPR151 activ inactive, FBW7 act inactive, MITF confirm inactive and AS interf ctr inactive.
Screening COc1cc(CN2CCN(C(=O)c3ccco3)CC2)cc(OC)c1OC returned TEAD-YAP block inactive, MITF primary inactive, GPR151 activ inactive and FBW7 act inactive.
Screening C=CCn1c(=O)c2c(nc3n(-c4ccccc4C)c(C)c(C)n23)n(C)c1=O returned TEAD-YAP block inactive, MITF primary inactive, GPR151 activ inactive and FBW7 act inactive.
For CCCOCc1ccc(O)c2ncccc12 the results were TEAD-YAP block inactive, MITF primary 81, GPR151 activ inactive, FBW7 act inactive, MITF confirm 80 and AS interf ctr 100.
Screening O=C(Nc1ccc(-c2nc3ccccc3o2)cc1)c1cc([N+](=O)[O-])ccc1Cl returned TEAD-YAP block inactive, MITF primary inactive, GPR151 activ inactive and FBW7 act inactive.
COc1ccc(Br)cc1CN1CCN(Cc2cccnc2)CC1 was read as TEAD-YAP block inactive, MITF primary 59, GPR151 activ inactive, FBW7 act inactive, MITF confirm inactive and AS interf ctr inactive.

Screens from PubChem BioAssay.
